Screening data: PubChem, National Center for Advancing Translational Sciences (NCATS)
VACV Venus inh: qHTS for Stage-Specific Inhibitors of Vaccinia Orthopoxvirus: Venus Reporter Primary qHTS | Vaccinia virus Venus reporter expression, fluorescence | Potency, µM (titrated, usually from 36.5 µM), without a hit: at the top dose activity change, negative = inhibition, actives largely listed as inhibitors | hit rate 0.46% among 330,000 | AID 720580, 2013; calls by dose curve; tested in A549 cells; further: potency means the concentration at half of the fitted maximal effect; nearly all actives have a fitted effect of over 30% in size
FMDV inh: High Throughput Screening for Foot and Mouth Disease Virus Antivirals; FMDV antiviral cell-based qHTS; Potency, µM (series often up to 57.9 µM), for inactives: at the top dose activity change, negative = inhibition, usual class: inhibitors; hit rate 1.2% among 410,000; calls by dose curve; tested in HEK293T cells; further: read-out not given here; potency means the concentration at half of the fitted maximal effect; nearly all actives have a fitted effect of over 45% in size
Vaccinia mCherry: qHTS for Stage-Specific Inhibitors of Vaccinia Orthopoxvirus: mCherry Reporter Primary qHTS; hit rate 0.63% among 310,000; Vaccinia virus mCherry reporter infection, fluorescence; Potency, µM (top dose mostly 36.5 µM), for the others: top-dose activity change, negative = inhibition, most hits filed as inhibitors; calls by dose curve; tested in A549 cells; further: potency means the concentration at half of the fitted maximal effect; nearly all actives have a fitted effect of over 35% in size
HCMV antiviral: qHTS Assay for inhibitors of the human cytomegalovirus (HCMV). AID 1259415, 2018. hit rate 4.5% among 410,000. activity change, negative = inhibition, % at 57.5 µM. HFF cells, HCMV-luciferase reporter, 72 h; active compounds read low; in the data active means activity change below about -60%; inconclusive means no clear call, values can overlap the other calls; inactive means above about -39%
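After 16 h attachment at 37C, HFF cells received test compound and HCMV-luciferase (1 PFU/cell); reporter luminescence read 72 h later, data normalized against buffer-only and known inhibitor Salinomycin.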
HCV inh: qHTS Assay for Inhibitors of Hepatitis C Virus (HCV). Potency, µM (highest dose often 41.8 µM), for the others: at the highest dose activity change, negative = inhibition, most hits filed as inhibitors. Huh7.5.1 HCVcc-Cre infection, luciferase reporter, 44 h. hit rate 3.4% among 340,000; active means well fitted inhibition curve with a large enough effect; inconclusive means small, poorly fitted or top-dose-only effect, or another doubt; inactive means no such curve, though single readings can be large or run the other way; further: potency means the concentration at half of the fitted maximal effect
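HCVcc-Cre virus at an moi near 0.5 was added right after compound to cells cultured 4 h from seeding (1,000 cells/well). Luciferase activity was determined 44 h later, 15 min after substrate addition at RT.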
Numbers without * were called inactive; i = inactive; ? = inconclusive; nt = not tested or not shown; [ ] = remark or other dose. An excerpt weighted towards active compounds, which were near 7.3% of everything screened. On the % scale 0 is the no-effect control and ±100 the full control effect.

SMILES	VACV Venus inh	FMDV inh	Vaccinia mCherry	HCMV antiviral	HCV inh
COc1cc2nc(N3CCCN(C)CC3)nc(NC3CCNCC3)c2cc1OC	-13%	nt	-3%	nt	nt
Cc1ccc2c(CN3CCN(S(=O)(=O)c4ccc5c(c4)OCCO5)CC3)cc(=O)oc2c1C	0%	?	-10%	-78*	13µM*
O=C(N/N=C/c1cc(Br)c(Br)s1)c1ccncc1	?	19%	?	-90*	?
O=C(NNc1c2ccccc2nc2ccccc12)c1ccc(O)cc1	nt	-5%	nt	?	10µM*
COc1ccc(C2c3[nH]c4ccccc4c3CCN2Cc2cccn2-c2ncccn2)cc1C (centres undefined)	-2%	-2%	-3%	-99*	?
Cc1ccc(N(C)S(=O)(=O)c2cccc(C(=O)N3CCN(Cc4ccccc4)CC3)c2)cc1	nt	-28%	nt	0	?
O=C(C[n+]1ccn(-c2ccccc2)c1)c1ccc([N+](=O)[O-])cc1	nt	-24%	nt	-63*	?
Cc1cc(C)nc(N2CCC(C(=O)N3CCN(c4cc(Cl)ccc4C)CC3)CC2)n1	nt	28µM*	nt	53	13µM*
O=C(NCc1cc(C(F)(F)F)ccc1Cl)c1cccc2c1C(=O)c1ccc(N3CCC(N4CCCCC4)CC3)cc1S2(=O)=O	?	0%	?	-101*	nt
COc1ccc(CC(=O)Nc2nc(C)cs2)cc1OC	?	-4%	?	-70*	?
O=C(Cn1cc(S(=O)(=O)c2ccccc2)c(=O)c2cc(Cl)ccc21)Nc1ccc2c(c1)OCO2	8%	23%	0%	-20	nt
O=C(Nc1cccnc1Cl)c1cc2c(s1)-c1ccccc1OC2	nt	15%	nt	-33	?
CCOc1cccc(C2C=C(c3ccc4c(c3)OCO4)NC(c3ccc(F)cc3)N2)c1O (centres undefined)	-8%	nt	14%	nt	nt
CCCc1ccc(Oc2c(-c3ccc(O)c(C)c3O)n[nH]c2C)cc1	nt	21%	nt	1	?
CC(C)[C@H]1C(=O)Nc2ccccc2N1C(=O)N[C@@H](Cc1ccccc1)C(=O)N[C@@H](C(=O)O)c1ccccc1	6%	-5%	6%	10	4%
CCC1=Nc2cc(C(=O)N3CCC(C)CC3)ccc2Sc2ccc(C)cc21	-8%	-17%	-25%	-3	nt
COc1cc(NC(=O)Cc2nn(C)c(=O)c3ccccc23)cc(OC)c1	?	?	nt	-88*	10µM*
CN(C)CCCN(C(=O)c1ccc(N2C(=O)CCC2=O)cc1)c1nc2c(F)cccc2s1	-6%	-25%	i	8	-12%
O=C(Nc1cc(S(=O)(=O)N2CCOCC2)ccc1Cl)c1cc2ccccc2o1	-18%	?	-21%	-1	?
COc1ccc(OC)c(Nc2nc(C)nc3c2oc2ccccc23)c1	?	-24%	-1%	-17	-22%
O=C(CCCSc1nc(-c2ccco2)cc(C(F)(F)F)n1)Nc1ccc2c(c1)OCO2	?	-17%	nt	-26	4µM*
N/C(=N\OC(=O)c1ccccc1Cl)c1cccc([N+](=O)[O-])c1	nt	13%	nt	51	9%
CCCn1c(SCC(=O)N2CCN(S(=O)(=O)c3ccc(Cl)cc3)CC2)n[nH]c1=O	-16%	-28%	-27%	-14	-11%
Cc1c(C(=O)NCc2ccccc2C(F)(F)F)sc(=O)n1Cc1ccccc1C#N	-1%	-22%	i	-62*	nt
CCC1=Nc2cc(C(=O)NCCN(CC)CC)ccc2Sc2ccccc21	-11%	-17%	-12%	?	nt
SMILES	VACV Venus inh	FMDV inh	Vaccinia mCherry	HCMV antiviral	HCV inh
COc1cc(NC(=O)N2CCc3nc(NCc4cccc(Oc5ccccc5)c4)ncc3C2)cc(OC)c1OC	?	?	10µM*	-92*	nt
CCOc1ccc(C(=O)C(C)OC(=O)Cn2c(C)csc2=O)cc1 (centres undefined)	-10%	10%	i	-12	3%
COc1cc(/C=N/NC(=O)c2ccc(-c3ccccc3)cc2)cc(OC)c1OC	?	0%	5.6µM*	?	-13%
CC(C)(C)c1ccc(C(=O)Nc2ccc(C(=O)OCc3cc(=O)n4ccsc4n3)cc2)cc1	-25%	14µM*	?	13	nt
O=C1OCC(CO)(CO)N=C1NNc1ccccc1Cl	13%	nt	-15%	-66*	27%
O=C(NCCC1=CCCCC1)c1c(O)nc2sccn2c1=O	-15%	10%	-15%	nt	?
Cc1nnc(SCC(=O)Nc2cccc(S(=O)(=O)N3CCCC3)c2)n1C1CC1	-8%	-15%	-8%	37	nt
FC(F)(F)c1cnc(NNC(=S)Nc2cccnc2)c(Cl)c1	?	-22%	10µM*	?	?
Cc1sc2nc(CN(Cc3cccs3)C(=O)NC3CCCCC3)[nH]c(=O)c2c1C	?	-26%	-28%	-25	11µM*
O=C(Nc1ccc(N2CCOCC2)c(Cl)c1)c1ccc2c(c1)OCCO2	nt	-17%	nt	-61*	11µM*
O=C(OCC(=O)c1ccc([N+](=O)[O-])cc1)/C(=C/c1ccc(Cl)cc1)NC(=O)c1ccccc1	-15%	0%	-1%	-65*	9%
CCCCc1ccc(NC(=O)c2ccc(N(C)S(C)(=O)=O)cc2)cc1	-23%	?	-10%	-81*	?
Cc1cc(N2CCN(C)CC2)nc2ccc(NC(=O)Nc3ccccc3)cc12	-5%	42%	i	?	nt
Cc1noc(C)c1C(=O)Nc1cc(Cl)ccc1N1CCOCC1	nt	-24%	nt	-9	10µM*
COc1ccc(OC)c(-n2c(O)c(C=NCc3ccc4c(c3)OCO4)c(=O)[nH]c2=O)c1	nt	8%	nt	18	10%
Cn1c(C(=O)N2CCCC(C(=O)NCCc3ccccc3)C2)cc2sccc21 (centres undefined)	-16%	nt	-2%	-97*	?
CC(=O)N1c2ccc(S(=O)(=O)N3CCC(C(=O)Nc4ccc(C)cn4)CC3)cc2CC1C (centres undefined)	nt	?	nt	-80*	11µM*
CCN1CCN(c2ccc(NS(=O)(=O)c3c(C)nc4sccn4c3=O)cc2Cl)CC1	-11%[7.34 µM]	-10%	-16%[7.34 µM]	-68*	nt
CCOc1ccc2nc(NC(=O)CSc3cn[nH]n3)sc2c1	-18%	3%	-18%	90	?
COc1cccc(C(=O)NC(c2ccc(Cl)cc2)c2cc(Cl)c3cccnc3c2O)c1 (centres undefined)	?	-12%	10µM*	?	nt
O=C1C=C(Nc2ccccc2C(=O)O)c2ccccc2C1=O	nt	-26%	nt	0	9%
CCc1cccc(NC(=O)c2oc3ccc4c(c3c2C)C(=O)CC(C)(C)O4)c1	-8%	?	-10%	-60*	nt
